Compound activity (PubChem)
VACV mCherry inh – qHTS for Stage-Specific Inhibitors of Vaccinia Orthopoxvirus: mCherry Reporter Primary qHTS | Vaccinia virus mCherry reporter infection, fluorescence | Potency, µM (highest dose often 36.5 µM), hits mostly inhibitors | hit rate 0.63% among 310,000 | AID 720579, 2013; calls by dose curve; tested in A549 cells; also: nearly all actives have a fitted effect of over 35% in size
HCMV antiviral – qHTS Assay for inhibitors of the human cytomegalovirus (HCMV). HFF cells, HCMV-luciferase reporter, 72 h; stronger effect = lower value. activity change, negative = inhibition, % at 57.5 µM. hit rate 4.5% among 410,000. AID 1259415, 2018; in the data active = activity change below about -60%; inconclusive = no clear call, values can overlap the other calls; inactive = above about -39%
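Screen run at 2 compound doses on HFFs infected with reporter HCMV, MOI 1 PFU/cell. Luciferase activity from cell lysates at 72 h post infection gave inhibition relative to buffer-only and Salinomycin wells.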
FMDV antiviral – High Throughput Screening for Foot and Mouth Disease Virus Antivirals. FMDV antiviral cell-based qHTS. Potency, µM (top dose mostly 57.9 µM), most hits filed as inhibitors. hit rate 1.2% among 410,000. AID 1159524, 2015; calls by dose curve; tested in HEK293T cells; also: read-out not given here; nearly all actives have a fitted effect of over 45% in size
HCV inh – qHTS Assay for Inhibitors of Hepatitis C Virus (HCV); Huh7.5.1 HCVcc-Cre infection, luciferase reporter, 44 h; Potency, µM (top dose mostly 41.8 µM), actives largely listed as inhibitors; hit rate 3.4% among 340,000; active = well fitted inhibition curve with a large enough effect; inconclusive = small, poorly fitted or top-dose-only effect, or another doubt; inactive = no such curve, though single readings can be large or run the other way
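Infectious HCV cell culture screen: compound-treated cells (1,000/well, pre-plated 4 h) are infected with HCVcc-Cre at roughly 0.5 moi and grown 44 h. Infection is quantified by luciferase signal after 15 min substrate incubation at room temperature.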
VACV Venus inh – qHTS for Stage-Specific Inhibitors of Vaccinia Orthopoxvirus: Venus Reporter Primary qHTS; Vaccinia virus Venus reporter expression, fluorescence; hit rate 0.46% among 330,000; Potency, µM (series often up to 36.5 µM), hits mostly inhibitors; AID 720580, 2013; calls by dose curve; tested in A549 cells; also: nearly all actives have a fitted effect of over 30% in size
Large screens that a line does not name were inactive; ! = a repeat was not active. An excerpt weighted towards active compounds, which were near 7.3% of everything screened.

Cc1cc[n+](CCC2CCCCC2)cc1	VACV Venus inh inconclusive (no result: HCMV antiviral, FMDV antiviral, HCV inh)
COc1cccc(/C=C/C(=O)c2ccc(NS(=O)(=O)c3ccc(C)cc3)cc2)c1	VACV mCherry inh inconclusive, HCMV antiviral -70, HCV inh inconclusive, VACV Venus inh inconclusive
Cc1ccc(-n2nc3c(N4CCC(C(=O)N5CCC(C)CC5)CC4)nnc(C)c3c2C)cc1	none (no result: HCV inh)
COc1cc(/C=C2\SC(=S)N(CCC(=O)N3CCN(C)CC3)C2=O)cc(OC)c1OC	HCV inh inconclusive
COc1ccc(S(=O)(=O)c2cn(C)c3cc(N4CCOCC4)c(F)cc3c2=O)cc1	none (no result: HCV inh)
N#C/C(=C\Nc1ccc2cn[nH]c2c1)c1nc(-c2ccc(Cl)cc2)cs1	HCMV antiviral inconclusive, HCV inh inconclusive
CCS(=O)(=O)c1ncc(Cl)c(C(=O)N(Cc2ccccc2)Cc2ccco2)n1	HCMV antiviral -99, FMDV antiviral 14µM (no result: HCV inh)
CC(C)N1CCN(Cc2cccc([N+](=O)[O-])c2)CC1	none
CN1C(=O)/C(=C/c2ccccc2Cl)Sc2ccc(C(=O)N3CCCC3)cc21	HCMV antiviral inconclusive, HCV inh inconclusive (no result: VACV mCherry inh, VACV Venus inh)
CCCCCSc1cc(OC)c(CCN)cc1OC	HCMV antiviral -70, HCV inh inconclusive (no result: VACV mCherry inh)
Cc1nnc(-c2cccc(Br)c2)c2cn(-c3ccc(Br)cc3)nc12	HCMV antiviral -73, FMDV antiviral inconclusive, HCV inh 11µM, VACV Venus inh inconclusive
c1cc2c(cc1-c1cnc3n1CCC3)OCCO2	VACV mCherry inh inconclusive, HCMV antiviral inconclusive, HCV inh 10µM, VACV Venus inh inconclusive (no result: FMDV antiviral)
O=C(Nc1ccc(F)cc1C(F)(F)F)C1CCN(c2ncccn2)CC1	none (no result: HCV inh)
CCCCN(C(=O)c1cc2c(s1)CCC2)c1c(N)n(CCCC)c(=O)[nH]c1=O	HCV inh 11.2µM
Cc1ccc(C(=O)N/C(=C\c2cn(C)c3ccccc23)C(=O)NCCCN2CCOCC2)cc1	VACV mCherry inh inconclusive
Cc1ccc2c(c1)/C(=C/c1ccccc1)C(=O)N2	none
Cc1ccc(NC(=O)COc2ccccc2)c(NC(=O)c2ccccc2C)c1	HCMV antiviral -64
CN(C)c1ccc(/C=C/C=C2/C(=O)NC(=O)N(c3ccccc3)C2=O)cc1	HCMV antiviral -113, FMDV antiviral 20µM, HCV inh inconclusive
COc1ccc(C(=O)Nc2cc(C)nn2-c2nc3ccccc3[nH]2)c(OC)c1	HCMV antiviral -63.5, HCV inh inconclusive (no result: VACV mCherry inh, VACV Venus inh)
CCc1ccc(S(=O)(=O)NCc2nc3cccnc3n2Cc2ccccc2Cl)cc1	HCMV antiviral inconclusive (no result: HCV inh)
CCOc1ccccc1NC(=O)Cn1cc(C(=O)c2ccc(Cl)cc2)c(=O)c2ccc(C)nc21	none (no result: HCV inh)
CC(C)OC(=O)c1ccc(NC(=O)CSc2nc3ncccc3[nH]2)cc1	FMDV antiviral inconclusive, HCV inh 11µM (no result: VACV mCherry inh, VACV Venus inh)
c1ccc(CC(Nc2cccnc2)c2ccccc2)cc1 (stereo unspecified)	none (no result: VACV mCherry inh, FMDV antiviral, HCV inh, VACV Venus inh)
O=C(Nc1ccc(F)cc1)Nc1ccc2snnc2c1	HCMV antiviral -75.1 (no result: HCV inh)
O=C(Nc1ccc(N2CCN(C(=O)c3ccc(Cl)cc3)CC2)cc1)c1ccc2c(c1)OCCO2	VACV mCherry inh inconclusive, HCMV antiviral -92.0, FMDV antiviral 11.2µM, HCV inh 7.08µM, VACV Venus inh inconclusive
Cc1cc(C(=O)N/N=C/c2ccc(N(C)C)cc2)c2ccccc2n1	FMDV antiviral inconclusive
COc1ccc(COc2cc(-c3cccc(OC)c3)nc3ccc(NC(=O)c4ccc(OC)cc4)cc23)cc1	HCMV antiviral -81, FMDV antiviral inconclusive, HCV inh 7.1µM
Cc1cccc(C)c1-n1nnnc1C(c1cc2ccccc2o1)N1CCN(C/C=C/c2ccccc2)CC1 (stereo unspecified)	HCMV antiviral -62 (no result: HCV inh)
CC(=O)n1cc([C@H]2C=C(C(N)=O)O[C@@H](OCc3ccc(CO)cc3)C2)c2ccccc21	HCV inh 2.82µM
N#Cc1c2n(c3c(=O)[nH]cnc13)CCCC2	none (no result: VACV mCherry inh, VACV Venus inh)
COCc1c(C(=O)N2CCCCCC2)cnn1-c1nccc(-c2cccs2)n1	none (no result: HCMV antiviral, HCV inh)
COc1ccc(Nc2nccc3[nH]c(-c4cccc(OC(F)(F)F)c4)nc23)cc1OC	none (no result: VACV mCherry inh, FMDV antiviral, HCV inh, VACV Venus inh)
COc1ccc(OC)c(S(=O)(=O)Nc2cccc3ccc(O)cc23)c1	HCMV antiviral -62
COc1cc(OC)c(OC)cc1/C=C/c1ccc2ccccc2[n+]1C	none (no result: HCMV antiviral, FMDV antiviral, HCV inh)
O=C(N/N=C/c1ccc(F)cc1)c1c(O)c2ccccc2[nH]c1=O	FMDV antiviral inconclusive
COc1ccc(C2C(C#N)=C(C)NC3=C2S(=O)(=O)c2ccccc23)cc1 (stereo unspecified)	HCMV antiviral -108 (no result: VACV mCherry inh, VACV Venus inh)
O=C(N/N=C/c1ccccc1O)c1cccc(C(F)(F)F)c1	VACV mCherry inh 3.55µM, HCMV antiviral -101.9, HCV inh 3.98µM, VACV Venus inh inconclusive
CCOc1ccc(-c2nc(Cn3c(=O)cc(-c4ccccc4)c4c(C)nn(C)c43)c(C)o2)cc1OC	none (no result: HCV inh)
Cc1nn(C(C)(C)C)c(C)c1/C=N/OC(=O)Nc1ccc(Cl)c(Cl)c1	HCMV antiviral -61, FMDV antiviral 0.32µM (no result: VACV mCherry inh, VACV Venus inh)
O=C(CCN1C(=O)/C(=C\c2ccccc2Cl)SC1=S)N1CCN(c2ccccc2)CC1	VACV Venus inh inconclusive (no result: VACV mCherry inh)
Nc1c(-c2ccccc2)c(CSc2nc3ccccc3[nH]2)nn1-c1ccc(Cl)cc1	HCV inh 11µM, VACV Venus inh inconclusive
COc1ccc(CCN(C)Cc2cccc3ccccc23)cc1OC	none (no result: VACV mCherry inh, VACV Venus inh)
CCN1CCN(C(=O)c2ccc(COc3ccc(Cl)cc3)o2)CC1	FMDV antiviral inconclusive, HCV inh inconclusive (no result: VACV mCherry inh)
C[C@H]1CN=C(N(C)C)N1CC1CCC(C(C)(C)C)CC1 (stereo partly specified)	VACV mCherry inh 7.94µM, FMDV antiviral inconclusive, HCV inh inconclusive, VACV Venus inh inconclusive
COc1ccc(OC)c2c1sc(=NC(=O)C(C)C)n2C	none
O=C(CSc1ncnc2ccccc12)Nc1cc(S(=O)(=O)N2CCCCC2)ccc1Cl	VACV mCherry inh inconclusive, HCMV antiviral inconclusive, FMDV antiviral inconclusive, HCV inh 10µM, VACV Venus inh inconclusive
O=[N+]([O-])/N=C1\NCCN1Cc1ccc(Cl)nc1	none (no result: HCMV antiviral, HCV inh)
N=c1oc2cc(O)ccc2cc1C(=O)Nc1ccc(Br)cc1	VACV mCherry inh inconclusive, HCMV antiviral -90, HCV inh inconclusive, VACV Venus inh inconclusive
COC(=O)CSc1nc2ccc(NC(=O)c3ccccc3C(=O)N3CCOCC3)cc2s1	HCMV antiviral -64
Cn1ncc2c(Nc3cccc(Cl)c3)nc(Nc3cccc(Cl)c3)nc21	VACV mCherry inh inconclusive, HCMV antiviral -66, HCV inh inconclusive
Cc1sc2nc(-c3ccncc3)[nH]c(=O)c2c1-c1ccccc1	none (no result: VACV mCherry inh, HCMV antiviral, FMDV antiviral, VACV Venus inh)
O=[N+]([O-])c1cc2cccnc2c2ncccc12	HCMV antiviral -96.8, HCV inh inconclusive (no result: VACV mCherry inh, VACV Venus inh)
